# PHOSPHO1 block: PHOSPHO1 (human) inhibition; Q8TCT1; recombinant PHOSPHO1, absorbance phosphatase assay; inhibition, % at 13.3 µM; 290,000 tested, 1.1% active; AID 1565; in the data active = inhibition above about 60%
# HDAC3 inhib: blocks human histone deacetylase 3. recombinant HDAC3, fluorogenic peptide/trypsin coupled, fluorescence. inhibition, % at 8.3 µM. 320,000 tested, 0.15% active. AID 2718; in the data active = inhibition above about 26%, passing the limit was not always enough
# Target sequence (O15379 whole entry, looked up): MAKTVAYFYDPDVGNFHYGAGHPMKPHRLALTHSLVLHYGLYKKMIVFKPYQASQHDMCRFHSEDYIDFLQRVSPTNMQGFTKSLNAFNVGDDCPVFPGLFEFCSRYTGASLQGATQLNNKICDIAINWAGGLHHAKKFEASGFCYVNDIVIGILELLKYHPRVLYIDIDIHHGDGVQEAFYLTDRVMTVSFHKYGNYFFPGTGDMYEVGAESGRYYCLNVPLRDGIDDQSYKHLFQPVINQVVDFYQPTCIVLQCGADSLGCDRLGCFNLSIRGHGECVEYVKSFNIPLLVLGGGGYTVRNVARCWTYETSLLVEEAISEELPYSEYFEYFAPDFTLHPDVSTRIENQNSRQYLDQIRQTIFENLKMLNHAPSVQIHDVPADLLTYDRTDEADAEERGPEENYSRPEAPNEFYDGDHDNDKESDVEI
# PvdQ acylase: P. aeruginosa PvdQ acylase inhibition. purified PvdQ acylase, fluorescence plate reader. inhibition, % at 10 µM. 340,000 tested, 0.063% active; in the data active = inhibition above about 30%, passing the limit was not always enough;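 note: 0% = vehicle neutral wells and 100% = reference inhibitor wells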
# Mot1-301 SUMO: blocks SUMOylation pathway, rescuing yeast Mot1-301 growth; S. cerevisiae Mot1-301 growth rescue, ATP luminescence, 38.5C; percent above DMSO median, 100 means doubled; growth rescue, % at 18.8 µM; 320,000 tested, 1% active;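 active = every valid replicate shows activation above 250% relative to neutral control wells; inactive = the rest, any valid replicate at or below 250%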;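 note: OY570 slx delta 5 strain wells were the positive control but not used for scaling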
# pCIP destab: p/CIP protein destabilization; 290,000 tested, 0.01% active; AID 1984; F442A p/CIP-EGFP cells, EGFP fluorescence, 16 h; Q05BA5; decrease of EGFP signal, % at 10 µM;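 active = EGFP signal decrease of at least 30% at 10 µM or well 3 SD below plate mean, unless failing retest; inactive = the rest, including hits failing retest or dose response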
# JMJD2C inh: human JMJD2C demethylase inhibition | AID 2099 | Q9H3R0 | inhibition, % at 2.35 µM | 330,000 tested, 0.069% active | GST-JMJD2C(1-420) H3K9me3 demethylation, DELFIA europium;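 active = more than half of a compound's replicate wells show inhibition beyond 50%, single wells judged on their own value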;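 note: signal counts dimethyl H3K9 product captured on neutravidin plate; 0% = median of DMSO wells and 100% = 0.3 times that DMSO median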
# Yeast Mot1 SUMO: yeast SUMO pathway inhibition in dose response. 2,300 tested, under 10 active. growth activity, percent, % at 42 µM. shares compounds with Mot1-301 SUMO. S. cerevisiae Mot1-301 galactose growth, ATP luminescence, 24 h; -100 = growth of slx-deleted rescue strain;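 active = Signal drops as the depositor expects, and the fitted half-maximal dose is no more than ten times the top valid tested dose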;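 note: more negative values mean stronger growth rescue toward the control strain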
# Numbers without * were called inactive; / = no result shown; + = active, no number; [ ] = dose if it differs, or a comment. Only some compounds are listed: those with a hit (about 2.2% of all), similar ones and a draw of the others.
SMILES,PHOSPHO1 block,HDAC3 inhib,PvdQ acylase,Mot1-301 SUMO,pCIP destab,JMJD2C inh,Yeast Mot1 SUMO
Cc1ccc(C2C(C(=O)c3cccs3)=C(O)C(=O)N2c2ccc(S(N)(=O)=O)cc2)cc1 (stereo not drawn),15.9,/,-12.9,931.7*,-8.7,7.3,-0.3
COc1ccc(NC(=O)CCCc2ccccc2)cc1OC,44.0,-3.7,-4.3,382.4*,-5.0,-14.6,-0.4
COc1cccc(/C=N/NC(=O)CNC(=O)c2cccs2)c1O,25.1,/,0.5,314.8,-9.2,35.4,/
COc1ccc(CN2C(=O)C(=O)N(CC(N)=O)C2=O)cc1,57.0,1.6,-16.3,719.3*,0.1,-8.0,0.5
COc1ccccc1C(=O)OCC(=O)NC(=O)NCc1ccccc1,-0.3,-4.8,6.1,890.8*,-2.4,-5.9,0.9
O=c1cnc2cc([N+](=O)[O-])ccc2[nH]1,32.8,-2.4,-5.8,847.8*,-10.2,0.9,0.3
N#Cc1ccc(C23CC4(C2)[C@H](CN(Cc2ccc(C(F)(F)F)cc2)[C@@H]4c2ccccc2)C3c2ccc(C(F)(F)F)cc2)cc1 (stereo partly drawn),22.1,0.5,/,427.5*,1.3,12.2,-0.2
CCOC(=O)c1c(C)[nH]c(C)c1S(=O)(=O)NCC1CCN(Cc2cccc(Cl)c2)CC1,33.2,1.6,-20.7,-9.3,-6.0,-4.3,/
Cc1sc2nc(CN3CCCC3)nc(NCc3ccncc3)c2c1C,35.9,10.6,-26.8,802.0*,-12.3,-5.0,-0.1
O=C(O)/C=C\C(=O)NC1CCCCC1,-2.2,-7.3,-13.3,509.1*,-12.9,-10.6,0.7
CCOc1cc(/C=C2\N=C(C)OC2=O)cc(Br)c1OCC(=O)OC,33.8,17.7,-0.4,25.5,-8.2,-1.9,/
O=C(OCC(=O)c1ccc[nH]1)c1ccccc1,-6.8,3.0,-5.2,113.7,-11.9,20.3,/
COc1ccc2oc(C(=O)OCC(=O)N(C)CC(=O)Nc3ccc(C)cc3)c(C)c2c1,/,-5.0,-9.0,-4.4,/,-0.9,/
NS(=O)(=O)c1ccc(CCNC(=O)c2ccc([N+](=O)[O-])s2)cc1,27.9,2.4,-3.9,389.3*,0.1,29.9,0.8
CCCN1CCN(C(=O)c2cc(COc3ccc(F)cc3F)on2)CC1,57.8,5.8,-12.2,0.4,-11.9,4.0,/
CN(C)/C=N/NC(=O)c1ccccc1,-12.3,-2.3,-4.5,921.0*,-1.6,0.9,1.1
CC(=O)c1c(C)[nH]c(C(=O)COC(=O)c2ccc(C)s2)c1C,/,0.7,-4.1,-4.7,/,7.9,/
C=CCOc1ccccc1CN1CCCC(CCC(=O)N(C)CCc2ccccn2)C1 (stereo not drawn),28.2,0.8,-2.6,681.8*,-6.1,6.0,-0.1[21 µM]
O=C(OCC(=O)c1c[nH]c2ccccc12)c1cc(Br)ccc1O,4.4,10.4,-13.2,2.4,-4.3,1.7,/
O=C(CNCc1cccs1)Nc1ccc(N2CCCCCC2)cc1,8.8,-6.8,1.7,-30.9,7.2,-3.1,/
CSCCC(NC(N)=O)C(=O)Nc1cccc(C#N)c1 (stereo not drawn),32.2,1.0,-16.5,2.2,-3.9,-16.5,/
O=C1CN(C(=O)COC(=O)c2cccc(S(=O)(=O)NCc3ccccc3)c2)c2ccccc2N1,36.5,-6.6,-6.3,553.8*,-3.3,2.7,0.5
O=C(Nc1ccc(OC(F)F)cc1)c1cc(S(=O)(=O)N2CCOCC2)ccc1N1CCCC1,/,/,7.1,/,/,/,/
Cc1ccc(-c2nnc(SCC#N)n2N)cc1,-13.5,-1.2,-13.7,+,-12.6,0.5,0.4
C/C(CC(=O)Nc1ccc(Cl)cc1)=N\NC(=O)C(=O)N1CCCCC1,-5.9,-9.5,-3.7,-24.1,9.5,/,/
Cc1cccc(NC(=O)CCc2ccccc2)c1,22.0,3.9,-18.4,519.6*,1.3,-6.2,-0.2
O=C1S/C(=C\c2ccc(N3CCOCC3)o2)C(=O)N1Cc1c(F)cccc1Cl,10.0,2.0,-14.2,39.4,-21.8,4.1,/
Cn1c(Cn2nnc3ccccc32)nnc1SCC(=O)c1ccc(F)cc1,50.4,-4.4,-12.2,785.2*,-35.1,0.1,-0.1
